Screening results: PubChem, several laboratories
Shown are actives, neighbours in structure and some others; about 2.8% of the full set was active somewhere.
IDE cell activ – IDE (human) activation, cell-based. 0.073% of 340,000 active. HEK cells, FAbeta-B cleavage, fluorescence polarization; 0% vehicle, 100% cell-free pure enzyme wells. P14735. activation, % at 5.96 µM;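 active = activation above the mean of all tested compounds plus 3 SD, set per screening campaign, cut at about 17% in these data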
PP5 inh – blocks human protein phosphatase 5 activity; P53041; purified PP5c, OMFP substrate fluorescence; 0.18% of 320,000 active; inhibition, % at 6.7 µM;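 active = inhibition above the campaign's mean inhibition across all tested compounds plus 3 SD, cut at about 9.5% in these data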;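 note: 0% = DMSO only and 100% = 100 µM cantharidin control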
Target sequence (P53041 whole entry, looked up): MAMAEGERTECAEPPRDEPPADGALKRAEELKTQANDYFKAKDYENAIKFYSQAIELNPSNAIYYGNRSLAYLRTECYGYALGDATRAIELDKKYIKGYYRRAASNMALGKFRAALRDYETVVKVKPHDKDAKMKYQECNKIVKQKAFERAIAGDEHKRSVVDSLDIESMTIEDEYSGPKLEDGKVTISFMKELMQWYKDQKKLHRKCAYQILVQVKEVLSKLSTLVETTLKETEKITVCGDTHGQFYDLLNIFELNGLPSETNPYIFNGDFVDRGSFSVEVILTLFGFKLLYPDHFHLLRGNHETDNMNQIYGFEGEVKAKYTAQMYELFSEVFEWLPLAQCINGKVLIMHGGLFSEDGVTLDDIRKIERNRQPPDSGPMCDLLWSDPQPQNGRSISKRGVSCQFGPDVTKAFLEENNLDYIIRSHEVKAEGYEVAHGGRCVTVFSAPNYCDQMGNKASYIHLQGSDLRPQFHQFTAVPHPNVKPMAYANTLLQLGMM
Granule exo inh – blocks lytic granule exocytosis | TALL-104 LAMP-1 surface exposure, flow cytometry; cells stimulated with thapsigargin and PMA | inhibition, % at 10 µM | 0.66% of 360,000 active;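 active = inhibition above about 55%, limit read from the data; inconclusive = no clear call, values can overlap the other calls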
SKKanGAS inh – blocks kanamycin growth of S. pyogenes SKKanGAS strain. BacTiter-Glo, 6 h. inhibition, % at 7.5 µM. 1.3% of 300,000 active. AID 1662;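 active = mean replicate score, as percent of positive control median, at least 50; inconclusive = mean below 50 but one replicate at or above 50; inactive = mean and every replicate below 50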;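 note: strain carries kanamycin resistance gene driven by streptokinase promoter and grows in 40 µg/ml kanamycin; loss of luminescence reflects streptokinase promoter inhibition or plain growth inhibition; 0% = median of DMSO wells and 100% = positive control at its reference dose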
IDE inh – inhibitors of human insulin-degrading enzyme in cells; inhibition, % at 5.59 µM; P14735; 0.41% of 320,000 active; AID 434962; HEK cells, FAbetaB cleavage, fluorescence polarization;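 active = percent inhibition above the average of all tested compounds plus 3 SD, set per screening campaign, cut at about 16% in these data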;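 note: IDE supplied by intact live HEK cells; FP after avidin binding of uncleaved biotin substrate so inhibition keeps polarization high; 0% = DMSO wells and 100% = 60 µM reference IDE inhibitor Ii1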
PP1 inh – PP1-alpha (human) inhibition in PP5 counter-screen; P62136; purified PP1alpha, OMFP fluorescence; inhibition, % at 6.7 µM; 0.9% of 320,000 active; AID 2235;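 active = inhibition above the mean inhibition of all tested compounds plus 3 SD, computed separately for each screening campaign, cut at about 15% in these data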
PP5 conf – confirmation of human PP5 phosphatase inhibitors; AID 2331; inhibition, % at 6.7 µM; shares compounds with PP5 inh; 22% of 460 active; Purified PP5, fluorogenic phosphatase substrate, fluorescence; in the data active = inhibition above about 9.5%
PP1 inh counter – inhibits human PP1 phosphatase in PP5 counter-screen. PP1 enzyme, fluorescent phosphatase substrate. inhibition, % at 6.7 µM. 4% of 460 active. shares compounds with PP5 inh; in the data active = inhibition above about 16%
* hit, by the source's call; ? = inconclusive; / = no result shown.

SMILES	IDE cell activ	PP5 inh	Granule exo inh	SKKanGAS inh	IDE inh	PP1 inh	others
COc1ccc(NC(=O)CCC2CCCCC2)cc1S(=O)(=O)N1CCCCC1	5	4	14	6	-2	3
CC(=O)C1=C(c2ccc(Br)cc2)C(=O)c2ccccc2C1=O	2	11*	9	66*	15	8	PP5 conf=10*;PP1 inh counter=5
Cc1cc(OCC(F)(F)C(F)(F)C(F)(F)C(F)(F)C(F)(F)C(F)F)nc(N)n1	3	15*	8	7	-1	8	PP5 conf=10;PP1 inh counter=11
CCOc1ccc(NS(=O)(=O)c2ccc(Cl)c(N=Nc3c(O)[nH]c(=S)[nH]c3=O)c2)cc1Br	/	/	-5	/	/	/
O=C(NCc1ccco1)/C(=C/c1ccc(C(F)(F)F)cc1)c1nc2ccccc2[nH]1	-2	-2	4	28	-3	2
N#C/C(=C\c1ccc(N2CCOCC2)c([N+](=O)[O-])c1)c1nc2ccccc2[nH]1	12	-2	2	6	0	-1
CCOC(=O)C1=CN(CC)S(=O)(=O)NC1CC (stereo not given)	4	/	-5	/	/	/
CC(C)(C)c1ccc(NC(=O)c2c(F)cccc2Cl)cc1	1	6	-1	0	13	-1
O=C(Nc1ccc2c(c1)OCCO2)C(c1ccncc1)n1c(=O)c(-c2cc3ccccc3[nH]2)nc2ccccc21 (stereo not given)	/	/	-2	/	/	/
O=[N+]([O-])c1ccc(Sc2ncccn2)c([N+](=O)[O-])c1	/	0	-3	-1	0	1
Nc1c(C(O)(C(F)(F)F)C(F)(F)F)cc(C(O)(C(F)(F)F)C(F)(F)F)c2ccccc12	5	13*	8	23	-6	9	PP5 conf=15*;PP1 inh counter=14
Cc1cc(C)c(S(=O)(=O)/N=C2/C=C(Sc3ncn[nH]3)C(=O)c3ccccc32)cc1C	-25	11*	98*	/	9	0	PP5 conf=32*;PP1 inh counter=12
COCCn1c(N)c(C(=O)NCc2cccs2)c2nc3ccccc3nc21	-1	11*	1	13	9	0	PP5 conf=5;PP1 inh counter=4
Cc1ccc(S(=O)(=O)N2CCN(S(=O)(=O)c3ccccc3Br)C2=O)cc1	3	/	-3	/	/	/
CN1C=CC=C/C1=C1\SC(=S)N(C2CCCCC2)C1=O	3	9.7*	0	1	2	1	PP5 conf=-1;PP1 inh counter=-1
O=C1c2cc(O)c(O)cc2S(=O)(=O)C1c1ccccc1 (stereo not given)	4	2	-4	3	-1	0
O=[N+]([O-])c1ccccc1S(=O)(=O)N1CCCc2ccccc21	0	-2	-4	7	0	-2
CCCSc1nsc(NC(=O)Nc2ccc(F)cc2F)n1	4	10*	-14	64*	7	7	PP5 conf=-2;PP1 inh counter=1
CC1=Nc2ccccc2/C1=C/c1nc(-c2ccc(C)s2)oc1O	-11	1	5	31	13	-1
CSc1nc(COC(=O)NC(C)C)c(COC(=O)NC(C)C)n1Cc1ccccc1	/	/	-14	/	/	/
Cc1ccc2c(c1)c(C)c(C)n2CC(O)Cn1nc(C)c(Br)c1C (stereo not given)	5	2	2	59*	-3	-2
C1CCCCCC(=NNc2nn[nH]n2)CCCCC1	34*	-1	-6	0	1	-4
COc1cc(/C=C/C(=O)OCC(=O)N2CCC(C)CC2)ccc1O	7	1	-4	0	-2	-5
CC1CN(S(=O)(=O)c2cccc(C(=O)Nc3ccc(S(=O)(=O)Nc4ncccn4)cc3)c2)CC(C)O1 (stereo not given)	-7	/	-2	-5	/	/
O=C1C(Cl)=C(N2CCN(c3ccccc3[N+](=O)[O-])CC2)C(=O)c2ccccc21	7	14*	47	18	3	9	PP5 conf=24*;PP1 inh counter=5
SMILES	IDE cell activ	PP5 inh	Granule exo inh	SKKanGAS inh	IDE inh	PP1 inh	others
CCc1ccc2oc(C(=O)NCC(c3ccc(OC)cc3)N3CCCCC3)c(C)c2c1 (stereo not given)	5	3	10	-5	1	5
CN(Cc1ccccc1)C(=O)c1nc2ccccn2c1CN1CCC(N2CCOCC2)CC1	1	4	7	8	7	1
Nc1ccc(-c2nc3ccc([N+](=O)[O-])cc3[nH]2)cc1	4	12*	-1	0	-3	-1	PP5 conf=-5;PP1 inh counter=-4
O=C(NNC(=S)Nc1cccc(C(F)(F)F)c1)c1ccncc1	/	/	14	/	/	/
Fc1ccc(-c2[nH]ncc2CN2CCN(c3ccc(F)cc3)CC2)cc1	6	2	4	29	-2	-1
CN1CCN(C(=O)CCCN2C(=O)/C(=C/c3ccc(Cl)cc3)SC2=S)CC1	-6	-1	1	/	4	7
CCOC(=O)CN1CCc2c(C)nc3c(-c4ccc(OC)c(OC)c4)cnn3c21	-1	12*	-2	-9	3	3	PP5 conf=-1;PP1 inh counter=-1
CC(=O)OCCN1c2ccccc2Sc2cnccc21	/	/	-3	/	/	/
NNC(=O)CCc1ccc(S(=O)(=O)N2CCOCC2)cc1	-6	11*	0	-5	6	-3	PP5 conf=-1;PP1 inh counter=-1
CCCCN(C(=O)c1cccc2c(=O)c(C)c(-c3ccccc3)oc12)c1ccccc1	3	/	7	2	/	/
O=C(NC1(O)C(=O)c2ccccc2C1=O)c1ccc(C(F)(F)F)cc1	/	18*	-1	0	3	6	PP5 conf=38*;PP1 inh counter=13
Cc1cccc(COCC(Cc2ccccc2)N2CCN(C(=O)c3ccc(Cl)c(Cl)c3)CCC2=O)c1 (stereo not given)	5	9	-4	24	2	4
O=C(c1cccc(C(F)(F)F)c1)N1CCC(O)(CS(=O)(=O)Cc2ccccc2Cl)CC1	6	11*	1	-5	5	-1	PP5 conf=-3;PP1 inh counter=-4
O=C(CN1C(=O)NC(c2ccccc2)(c2ccccc2)C1=O)Nc1cccnc1Cl	0	12*	-1	-1	-6	-1	PP5 conf=-5;PP1 inh counter=-4
Cc1c(Cl)cccc1NC(=O)Cn1cccc1	7	2	3	-2	3	11
Cc1ccc2sc(N(CCCN(C)C)C(=O)c3ccc(Br)s3)nc2c1C	18*	2	14	-5	2	5
COc1ccc(C(=O)NNC(=O)CCc2ccccc2OC)cc1	6	16*	0	0	5	-4	PP5 conf=-4;PP1 inh counter=-3
O=C(O)[C@@H](O)[C@H](O)C(=O)O	-1	11*	-3	-2	1	2	PP5 conf=7;PP1 inh counter=0
